Test results from PubChem BioAssay (NCATS).
“And” between values parts separate entries of the source, which are not always exact repeats. Equal entries are not always repeated. Records with an inconclusive call do not appear. The source made the active and inactive calls. Calls follow the shape of the dose curve; as a rule, active = well fitted inhibition curve with a large enough effect; inconclusive = small, poorly fitted or top-dose-only effect; inactive = flat fitted curve, though single readings scatter.

Columns and labels:
[1] = Drug repurposing screens with cells derived from glioblastoma tumor samples (AID 1345199); settings: GBM patient neurospheres viability, ATP luminescence, 48 h; also: nearly all actives have a fitted effect of over 40% in size
Outline: (§1)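 Primary testing used CD133+ neurospheres from four GBM patients, seven concentrations, 48 h exposure and ATP-based viability; confirmation added three slower-growing patient lines.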

astro = control astrocytes; assay: as above; settings: viability, ATP luminescence, 48 h; series mostly up to 45.9 µM
Outline: as §1

[2] = at 45.9 µM (top of the series), tumour line B
[3] = at 45.9 µM (top of the series), tumour line D
[4] = at 46 µM (top of the series), tumour line A
[5] = at 46.1 µM (top of the series), tumour line C
[6] = at 20 µM (top of the series), tumour line C
[7] = at 21.2 µM (top of the series), tumour line B
[8] = at 21.2 µM (top of the series), tumour line D
[9] = at 21.3 µM (top of the series), tumour line A
% is scaled to controls: 0 for no effect and ±100 for the full control effect; potency is read from the fitted curve at half-maximal effect.

NC[C@@H]1O[C@H](O[C@H]2[C@@H](O)[C@H](O[C@@H]3[C@@H](O)[C@H](N)C[C@H](N)[C@H]3O[C@H]3O[C@H](CO)[C@@H](O)[C@H](O)[C@H]3N)O[C@@H]2CO)[C@H](N)[C@@H](O)[C@@H]1O
inactive: activity, negative = cell killing [1, 2] -4.51% | activity, negative = cell killing [1, 3] -15.7% | activity, negative = cell killing [1, 4] -10.6% | activity, negative = cell killing [1, 5] -32.1% | Potency (astro)

CCCCC(O)c1ccccc1 (stereo not given)
inactive: activity, negative = cell killing [1, 2] -4.84% | activity, negative = cell killing [1, 3] -15% | activity, negative = cell killing [1, 4] -44.5% | activity, negative = cell killing [1, 5] 0.769% | Potency (astro)

O=C(O)[C@@H]1C[C@H](CP(=O)(O)O)CCN1
inactive: activity, negative = cell killing [1, 2] -4.93% | activity, negative = cell killing [1, 3] -11.9% | activity, negative = cell killing [1, 4] -21.2% | activity, negative = cell killing [1, 5] -14% | Potency (astro)

CC(=O)Nc1ccc(OC(=O)c2ccccc2O)cc1
inactive: activity, negative = cell killing [1, 2] -6.12% | activity, negative = cell killing [1, 3] -8.68% | activity, negative = cell killing [1, 4] -14.5% | activity, negative = cell killing [1, 5] -22.3% | Potency (astro)

CC(=O)Nc1c(I)c(C(=O)N[C@H]2C(O)O[C@H](CO)[C@@H](O)[C@@H]2O)c(I)c(N(C)C(C)=O)c1I (stereo not given in full)
inactive: activity, negative = cell killing [1, 6] -5.11% | activity, negative = cell killing [1, 7] -5.7% | activity, negative = cell killing [1, 8] -16.2% | activity, negative = cell killing [1, 9] -16.4% | Potency (astro)

CCN1C(=O)NC(c2ccccc2)C1=O (stereo not given)
inactive: activity, negative = cell killing [1, 6] -11.1% | activity, negative = cell killing [1, 7] -3.29% | activity, negative = cell killing [1, 8] -11.8% | activity, negative = cell killing [1, 9] -9.7% | Potency (astro)

CCCC(=O)O
inactive: activity, negative = cell killing [1, 2] -1.41% | activity, negative = cell killing [1, 3] -13.2% | activity, negative = cell killing [1, 4] -10.6% | activity, negative = cell killing [1, 5] -26.8% | Potency (astro)

c1ccc(-n2cnnn2)cc1
inactive: activity, negative = cell killing [1, 2] -15% | activity, negative = cell killing [1, 3] 5.06% | activity, negative = cell killing [1, 4] -23.5% | activity, negative = cell killing [1, 5] -0.778% | Potency (astro)

CO[C@H]1C=CO[C@@]2(C)Oc3c(C)c(O)c4c(O)c(cc(O)c4c3C2=O)NC(=O)/C(C)=C\C=C/[C@H](C)[C@H](O)[C@@H](C)[C@@H](O)[C@@H](C)[C@H](OC(C)=O)[C@@H]1C
inactive: activity, negative = cell killing [1, 2] -13.5% | activity, negative = cell killing [1, 3] -5.36% | activity, negative = cell killing [1, 4] -17.1% | activity, negative = cell killing [1, 5] -2.25% | Potency (astro)

CC(C)c1nc(N(C)S(C)(=O)=O)nc(-c2ccc(F)cc2)c1/C=C/C(O)CC(O)CC(=O)O (stereo not given)
active: Potency ([1]; tumour line A) 3.55 µM | Potency ([1]; tumour line D) 17.8 µM | Potency (astro) 10 µM
inactive: activity, negative = cell killing [1, 2] -27.3% | activity, negative = cell killing [1, 5] -19%

CO/N=C(\C(=O)N[C@@H]1C(=O)N2C(C(=O)O)=C(CSc3nc(C)c(CC(=O)O)s3)CS[C@H]12)c1csc(N)n1
inactive: activity, negative = cell killing [1, 2] -4.93% | activity, negative = cell killing [1, 3] 3.79% | activity, negative = cell killing [1, 4] -22% | activity, negative = cell killing [1, 5] -20.8% | Potency (astro)

CC[C@H](C)[C@@H]1NC(=O)[C@H](Cc2ccc(O)cc2)NC(=O)[C@@H](N)CSSC[C@@H](C(=O)N2CCC[C@H]2C(=O)N[C@@H](CC(C)C)C(=O)NCC(N)=O)NC(=O)[C@H](CC(N)=O)NC(=O)[C@H](CCC(N)=O)NC1=O
inactive: activity, negative = cell killing [1, 2] -4.51% | activity, negative = cell killing [1, 3] -1.96% | activity, negative = cell killing [1, 4] -11.4% | activity, negative = cell killing [1, 5] -6.16% | Potency (astro)

CC(C)(CO)[C@@H](O)C(=O)NCCC(=O)NCCSSCCNC(=O)CCNC(=O)[C@H](O)C(C)(C)CO
inactive: activity, negative = cell killing [1, 2] -16.4% | activity, negative = cell killing [1, 3] -15.1% | activity, negative = cell killing [1, 4] -16.6% | activity, negative = cell killing [1, 5] -15.9% | Potency (astro)

NC(N)=NCC1COC2(CCCCC2)O1 (stereo not given)
inactive: activity, negative = cell killing [1, 6] -12.8% | activity, negative = cell killing [1, 7] -14.2% | activity, negative = cell killing [1, 8] -12.9% | activity, negative = cell killing [1, 9] -18.6% | Potency (astro)

C=Cc1c(C)c2cc3nc(cc4[nH]c(cc5nc(cc1[nH]2)C(C)=C5CCC(=O)OC)c(CCC(=O)O)c4C)[C@@]1(C)C3=CC=C(C(=O)OC)[C@H]1C(=O)OC
inactive: activity, negative = cell killing [1, 2] -5.62% | activity, negative = cell killing [1, 3] -3.48% | activity, negative = cell killing [1, 4] -5.65% | activity, negative = cell killing [1, 5] -20.1% | Potency (astro)

CN1C(=O)C[C@@H](C(=O)N[C@@H](Cc2cnc[nH]2)C(=O)N2CCC[C@H]2C(N)=O)NC1=O
inactive: activity, negative = cell killing [1, 2] -7.31% | activity, negative = cell killing [1, 3] -5.42% | activity, negative = cell killing [1, 4] -26.4% | activity, negative = cell killing [1, 5] -16.9% | Potency (astro)

CC(=O)OCC(=O)[C@@]1(O)CC[C@H]2[C@@H]3CCC4=CC(=O)CC[C@]4(C)C3=CC[C@@]21C
inactive: activity, negative = cell killing [1, 2] -7.95% | activity, negative = cell killing [1, 3] 3.12% | activity, negative = cell killing [1, 4] -15.3% | activity, negative = cell killing [1, 5] -8.95% | Potency (astro)

Cc1ncc(C[n+]2csc(CCOP(=O)(O)O)c2C)c(N)n1
inactive: activity, negative = cell killing [1, 2] -1.8% | activity, negative = cell killing [1, 3] -1.97% | activity, negative = cell killing [1, 4] -17% | activity, negative = cell killing [1, 5] -10.8% | Potency (astro)

CC[C@H]1OC(=O)C[C@@H](O)[C@H](C)[C@@H](O[C@@H]2O[C@H](C)[C@@H](O[C@H]3C[C@@](C)(O)[C@@H](O)[C@H](C)O3)[C@H](N(C)C)[C@H]2O)[C@@H](CC=O)C[C@@H](C)C(=O)/C=C/C(C)=C/[C@@H]1CO[C@@H]1O[C@H](C)[C@@H](O)[C@@H](OC)[C@H]1OC
inactive: activity, negative = cell killing [1, 2] -18.4% and -8.3% | activity, negative = cell killing [1, 3] -0.155% and -17.6% | activity, negative = cell killing [1, 4] -15.7% | activity, negative = cell killing [1, 5] -3.5% and -16.4% | Potency (astro)

CC1C(=O)CC2C3(C)CCC2(C(C)C(=O)O)C(=O)C13 (stereo not given)
inactive: activity, negative = cell killing [1, 2] -19.4% | activity, negative = cell killing [1, 3] 8.38% | activity, negative = cell killing [1, 4] -22.7% | activity, negative = cell killing [1, 5] -6.43% | Potency (astro)

O=P(O)(O)OC[C@H](O)CO
inactive: activity, negative = cell killing [1, 2] -8.89% | activity, negative = cell killing [1, 3] -11.2% | activity, negative = cell killing [1, 4] -27.1% | activity, negative = cell killing [1, 5] 21.9% | Potency (astro)
